MRP reversal – reverses drug resistance mediated by MRP; 85,000 tested, 0.04% active; H69AR cells + 2 uM doxorubicin, CellTiter-Glo, 72 h; differential viability (reversal), % at 10 µM;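 active = viability drop by adding the cancer drug above about 55%, with treated viability meeting a 40% cutoff, limit read from the data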;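 also: viability without doxorubicin minus viability with 2 µM doxorubicin for each compound; larger differential means the compound sensitizes cells more to doxorubicin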
CYP2C9 inhib – blocks human cytochrome P450 2C9; CYP2C9 Supersomes, luciferin-H conversion, luminescence; inhibition, % at 5 µM; P11712; 96,000 tested, 20% active;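 active = blocking of liver enzyme CYP2C9 beyond about 50% at 5 µM, limit read from the data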
Target sequence (P11712 whole entry, looked up): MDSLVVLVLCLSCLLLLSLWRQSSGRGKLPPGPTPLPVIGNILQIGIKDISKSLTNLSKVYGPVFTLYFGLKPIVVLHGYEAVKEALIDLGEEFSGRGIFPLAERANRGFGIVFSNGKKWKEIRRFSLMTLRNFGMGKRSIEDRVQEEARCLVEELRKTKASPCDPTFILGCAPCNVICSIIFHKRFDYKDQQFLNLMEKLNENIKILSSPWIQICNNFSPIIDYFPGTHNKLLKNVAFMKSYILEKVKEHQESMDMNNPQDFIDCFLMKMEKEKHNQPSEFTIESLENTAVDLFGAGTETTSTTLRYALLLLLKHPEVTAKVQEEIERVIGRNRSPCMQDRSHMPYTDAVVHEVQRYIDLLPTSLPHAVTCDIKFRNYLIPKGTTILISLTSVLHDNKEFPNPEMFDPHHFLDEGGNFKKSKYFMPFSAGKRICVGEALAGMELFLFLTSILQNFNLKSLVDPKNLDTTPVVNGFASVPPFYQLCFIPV
CYP2C19 inh – human CYP2C19 inhibition; P33261; 96,000 tested, 21% active; CYP2C19 Supersomes, luciferin-H EGE luminescence, 30 min; inhibition, % at 5 µM; AID 778;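 active = CYP2C19 inhibition above a set limit at 5 µM in the primary screen, cut at about 50% in these data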;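 also: plate controls were negative control wells for no effect and 2.5 mM tranylcypromine positive control for full effect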
MRP-1 activ – activates MRP-1; AID 799; viability increase, % at 10 µM; 140,000 tested, 0.61% active; H69AR cells + doxorubicin, viability rescue, CellTiter-Glo;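 active = viability gain under doxorubicin at or above a set limit, the compound median plus 3 SD, cut at about 4.7% in these data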;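 also: MRP-1 overexpressing cells given doxorubicin 25 µM after compound pretreatment; 18-22 h compound pretreatment then 72 h with doxorubicin before readout; 0% = doxorubicin-only wells and 100% = vehicle-treated cells without doxorubicin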
CYP2C9 act – increases human cytochrome P450 2C9 activity; recombinant CYP2C9, luciferin-H conversion, luminescence; hits give high values; factor 1 = untreated enzyme, 0 = blocked; 96,000 tested, 1.4% active; AID 1024; activation factor at 5 µM; P11712;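 active = activation factor of 2 or more for CYP2C9 at a 5 µM dose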;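 also: 0 = sulfaphenazole-blocked wells and 1 = vehicle-only wells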
CYP2C19 activ – activators of human cytochrome P450 2C19. P33261. recombinant CYP2C19, luciferin-H EGE luminescence; hits give high values; 0 = fully inhibited enzyme, 1 = untreated enzyme. activation factor at 5 µM. 96,000 tested, under 10 active. AID 1025;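 active = activation factor of at least 2 at 5 µM in the primary screen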;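 also: 0 = wells with 2.5 mM tranylcypromine and 1 = vehicle-only wells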
Starred values were filed as active, the others as inactive; nt = no result given. An excerpt weighted towards active compounds, which were near 21% of everything screened.

SMILES	MRP reversal	CYP2C9 inhib	CYP2C19 inh	MRP-1 activ	CYP2C9 act	CYP2C19 activ
Cc1csc(NC(=O)CSc2nnc(CCNC(=O)c3cccs3)n2C)n1	9.6	nt	nt	-0.8	nt	nt
O=C(NN1C(=O)c2ccccc2C1=O)C1CCCCC1	nt	4.6	11.7	-1.4	1	0.9
COc1ccc2nc(NC(=O)Cc3ccc(OC)c(S(=O)(=O)N4CCOCC4)c3)sc2c1	-9.6	37.9	54.6*	-1.9	0.6	0.5
c1ccc(CC2CCN(Cc3nc(-c4ccccc4)no3)CC2)cc1	12.5	9.9	14.0	-1.9	0.9	0.9
O=C(N1CCOCC1)C1(c2ccc(Cl)cc2)CCCC1	15.7	-4.4	88.3*	-1.2	1	0.1
COc1cccc(NC2=Nc3cccc4cccc2c34)c1	nt	nt	nt	-0.4	nt	nt
CCOC(=O)c1cc(-c2ccccc2)sc1N	-2.0	nt	nt	0.0	nt	nt
CCOc1ccc(-c2cc(C(=O)NCCCN3CCN(CC)CC3)c3ccccc3n2)cc1	10.6	18.8	-7.0	-4.8	0.8	1.1
CCCCNC(=O)NCc1cnn(C)c1C	nt	nt	nt	-0.3	nt	nt
CC1(C)Cc2c(C#N)c(SCCOc3ccccc3)nc(N3CCOCC3)c2CO1	10.8	99.3*	88.8*	-2.2	0	0.1
Cc1cc(C)n(-c2nc(SCCN(C)C)c3c4c(sc3n2)COC(C)(C)C4)n1	nt	25.7	23.1	-5.5	0.7	0.8
[O-]/C(=C(\C(=S)Nc1cccc2ccccc12)[n+]1ccccc1)c1ccc2c(c1)OCCO2	16.3	3.9	-7.9	-4.5	1	1.1
O=C(CSc1n[nH]c(-c2ccc(S(=O)(=O)NC3CCCCC3)cc2)n1)N1CCCC1	-2.2	51.3*	87.2*	-3.2	0.5	0.1
CC(=O)N1N=C(c2ccco2)CC1c1ccc(C)cc1 (centres undefined)	nt	nt	nt	-1.9	nt	nt
Cc1ccc(S(=O)(=O)n2nc(C)cc2C)cc1	7.0	-25.5	10.5	-1.4	1.3	0.9
CCOC(=O)c1c(NC(=O)COC(=O)c2c(C)noc2C)sc2c1CCC2	2.4	nt	nt	-4.5	nt	nt
Cc1ccccc1OC1C(=O)N(Cc2ccc3c(c2)OCO3)C1c1sccc1C (centres undefined)	nt	81.5*	74.4*	-5.3	0.2	0.3
C=CCSC1=NC(N)=C(C#N)C2(CCCCC2)C1C(N)=O (centres undefined)	-22.5	32.2	88.8*	-2.1	0.7	0.1
Cc1c(C(=O)Nc2ccccc2-c2ccccc2)cccc1[N+](=O)[O-]	nt	22.9	80.3*	-2.3	0.8	0.2
CS(=O)(=O)Nc1cccc(C(=O)CC2(O)C(=O)Nc3ccc(Br)cc32)c1 (centres undefined)	-17.1	-30.0	8.7	-4.2	1.3	0.9
COc1ccc(-n2c(CNC(=O)c3ccc(S(=O)(=O)N4CCCC4)cc3)n[nH]c2=S)cc1	nt	17.0	10.1	1.5	0.8	0.9
Cc1cc2nnc(SC3CCCCN(C(=O)c4ccc(F)cc4)C3=O)n2c2ccccc12 (centres undefined)	-9.9	29.1	84.2*	-4.7	0.7	0.2
Cc1ccc(S(=O)(=O)N=C2SCCCS2)cc1	3.5	-103.5	36.7	-0.9	2*	0.6
COC(=O)c1ccccc1NC(=O)CSc1nnc(-c2cccc(NC(C)=O)c2)n1C	8.0	38.7	94.1*	-1.1	0.6	0.1
COCCNC(=O)CSc1nc(-c2ccc(OC)c(OC)c2)cc(C(F)(F)F)n1	8.8	60.5*	35.5	-2.0	0.4	0.6
SMILES	MRP reversal	CYP2C9 inhib	CYP2C19 inh	MRP-1 activ	CYP2C9 act	CYP2C19 activ
O=C(c1cccnc1)c1cccnc1	nt	nt	nt	0.0	nt	nt
CCOC(=O)c1c(C)[nH]c(C(=O)CSc2nnc(-c3ccncc3)n2CC)c1C	nt	83.8*	93.9*	-4.2	0.2	0.1
CC(C)(C)c1ccc(OCC(O)CSc2ncn[nH]2)cc1 (centres undefined)	4.3	11.6	5.3	6.8*	0.9	0.9
CSc1cccc(NC(=O)C2CCCN(S(=O)(=O)c3cnc[nH]3)C2)c1 (centres undefined)	1.5	92.9*	97.5*	1.3	0.1	0
COc1ccc(C2C(C(N)=O)=C(C)Nc3nc(-c4ccccc4Cl)nn32)c(OC)c1 (centres undefined)	1.5	2.9	23.8	0.2	1	0.8
CCN1CCN(C(=O)CN2C(=O)c3cccc4cccc2c34)CC1	-17.2	nt	nt	-1.3	nt	nt
COc1ccc2c(c1)C1C=CCC1C(c1cc3c(cc1Br)OCO3)N2 (centres undefined)	nt	75.3*	70.1*	-3.1	0.2	0.3
COc1ccc(C2CC(C(F)(F)F)n3nc(CO)c(Cl)c3N2)cc1OC (centres undefined)	5.3	98.3*	77.3*	-2.0	0	0.2
Cc1ccc(NC(=O)Cn2c(=O)oc3cc(S(=O)(=O)N4CCC(C)CC4)ccc32)cc1C	-5.5	67.3*	4.7	-4.8	0.3	1
CCOC(=O)c1cnc(SCC(=O)c2ccc(C)cc2)nc1N	14.1	nt	nt	-0.2	nt	nt
CCCC(CCC)C(=O)Nc1ccncc1	0.2	78.8*	90.6*	-2.2	0.2	0.1
NC(=O)c1ccc(-n2nnnc2Oc2ccccc2)cc1	5.6	3.4	22.3	-2.1	1	0.8
CCCSc1nnc(-c2c[nH]c3ccccc23)n1CC	12.9	14.2	89.1*	-1.9	0.9	0.1
Cc1nc2ccccc2c(=O)n1N	-0.7	97.2*	76.6*	0.1	0	0.2
Cc1occc1-c1nnc(SCC(=O)Nc2ccccc2)n1Cc1ccccc1	-11.9	61.9*	34.3	-2.0	0.4	0.7
CCn1c(SCC(=O)Nc2oc(-c3ccccc3)c(-c3ccccc3)c2C#N)nnc1-c1ccncc1	5.1	78.2*	57.7*	1.9	0.2	0.4
CN1C(=O)CC(C(=O)Nc2ccc(F)cc2)SC1=Nc1ccc2c(c1)OCO2 (centres undefined)	11.2	98.9*	57.5*	0.1	0	0.4
O=C(COC(=O)C1CC1)Nc1ccc(Oc2ccccc2)cc1	6.7	-8.1	29.4	-1.0	1.1	0.7
Cc1ccccc1NC(=S)NC(NC(=O)COc1ccccc1)C(Cl)(Cl)Cl (centres undefined)	nt	72.2*	60.6*	-6.0	0.3	0.4
O=C(CCn1c(=O)c2ccccc2n(Cc2cccnc2)c1=O)NCc1ccc2c(c1)OCO2	-7.0	69.4*	77.0*	-0.9	0.3	0.2
Cc1cc(C(=O)NCCCN2CCN(C3CCCCC3)CC2)n(-c2ccccc2)n1	8.4	-6.5	-12.5	-2.5	1.1	1.1
COc1cccc(NC(=O)CSc2nnc(-c3cc(C)n(-c4ccccc4)c3C)o2)c1	-1.0	77.6*	49.6	-3.8	0.2	0.5
O=C(c1cccc(F)c1)N1CCN(C(=O)c2nn3cccnc3c2Cl)CC1	-10.8	14.2	58.5*	0.5	0.9	0.4
COc1cccc(C2=NOC(C(=O)Nc3cc(C)nn3-c3ccccc3)C2)c1OC (centres undefined)	-32.6	-14.3	15.5	-4.1	1.1	0.8
COc1ccc(S(=O)(=O)N2CCCC(C(=O)Nc3cccc(C(C)=O)c3)C2)cc1 (centres undefined)	-24.9	30.6	41.1	-2.9	0.7	0.6
CN(C)S(=O)(=O)c1ccc(Cl)c(NC(=O)COC(=O)C2CSC3(C)CCC(=O)N23)c1 (centres undefined)	nt	nt	nt	-1.4	nt	nt
